Source: PubChem BioAssay (NCATS)
Results filed as inconclusive are left out. A call without a number means that no potency is given here. The source made the active and inactive calls. Calls come from the whole dose curve; as a rule, active = well fitted curve in the direction sought with a large enough effect; inconclusive = small, poorly fitted or top-dose-only effect, or another doubt; inactive = no such curve, though single readings can be large; an effect the other way counts as inactive or inconclusive.

Test: Cell Viability - LYMP2-003 (AID 965);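 note: cells exposed to compounds for 24 h before reading; nearly all actives have a fitted effect of over 50% in size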
Conditions: LYMP2-003 lymphoblastoid cell viability; series mostly up to 92.2 µM
Method in brief: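 Acute cytotoxicity is scored as a concentration-dependent drop in intracellular ATP, measured by luciferase luminescence in human lymphoblastoid cells treated for 24 hours at 37 C. AC50 values derive from Hill-equation modelling.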
Potency is the fitted concentration of half-maximal effect.

Q: For NC(=Nc1ccccc1)Nc1ccccc1, which Potency is on record?
A: inactive

Q: With CN=C(NC#N)NCCSCc1nc[nH]c1C as the molecule, how does the Potency read?
A: inactive

Q: For COc1ccc(CN(CCN(C)C)c2ccccn2)cc1, which Potency is on record?
A: inactive

Q: Which Potency does the source give for CCCCOCCOCCOCc1cc2c(cc1CCC)OCO2 here?
A: inactive

Q: For Nc1nc(N)c2nc(-c3ccccc3)c(N)nc2n1, which Potency is on record?
A: inactive

Q: With NC(=O)N1c2ccccc2C=Cc2ccccc21 as the molecule, how does the Potency read?
A: inactive

Q: Which Potency does the source give for O=c1[nH]c(=O)n([C@H]2C[C@H](O)[C@@H](CO)O2)cc1Br here?
A: inactive

Q: With Nc1ncn([C@@H]2O[C@H](CO)[C@@H](O)[C@H]2O)c(=O)n1 as the molecule, how does the Potency read?
A: 10 µM (active)

Q: With CCCCNC(=O)NS(=O)(=O)c1ccc(C)cc1 as the molecule, how does the Potency read?
A: inactive

Q: Which Potency does the source give for COc1cc(Cc2cnc(N)nc2N)cc(OC)c1OC here?
A: inactive

Test: Cell Viability - LYMP2-004 (AID 966);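 note: cells exposed to compound for 24 h; nearly all actives have a fitted effect of over 65% in size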
Conditions: LYMP2-004 lymphoblastoid cell viability, qHTS; series mostly up to 92.2 µM
Method in brief: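 qHTS cytotoxicity: human lymphoblastoid line, 24 hr compound treatment, 37 C, complete medium. Viability read as cellular ATP via luciferase luminescence; tetraoctylammonium bromide served as positive control.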

Q: With NC(=Nc1ccccc1)Nc1ccccc1 as the molecule, how does the Potency read?
A: inactive

Q: With CN=C(NC#N)NCCSCc1nc[nH]c1C as the molecule, how does the Potency read?
A: inactive

Q: For COc1ccc(CN(CCN(C)C)c2ccccn2)cc1, which Potency is on record?
A: inactive

Q: For CCCCOCCOCCOCc1cc2c(cc1CCC)OCO2, which Potency is on record?
A: inactive

Q: For Nc1nc(N)c2nc(-c3ccccc3)c(N)nc2n1, which Potency is on record?
A: inactive

Q: With NC(=O)N1c2ccccc2C=Cc2ccccc21 as the molecule, how does the Potency read?
A: inactive

Q: For O=c1[nH]c(=O)n([C@H]2C[C@H](O)[C@@H](CO)O2)cc1Br, which Potency is on record?
A: inactive

Q: With Nc1ncn([C@@H]2O[C@H](CO)[C@@H](O)[C@H]2O)c(=O)n1 as the molecule, how does the Potency read?
A: 12.6 µM (active)

Q: With CCCCNC(=O)NS(=O)(=O)c1ccc(C)cc1 as the molecule, how does the Potency read?
A: inactive

Q: For COc1cc(Cc2cnc(N)nc2N)cc(OC)c1OC, which Potency is on record?
A: inactive
